Data taken from PubChem BioAssay AID651956 (Broad Institute, 2012).
Potency and affinity values are given separately. Inconclusive results are not listed. The source made the active and inactive calls.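 Rule for the calls: active = in every test run, a fitted half-maximal concentration for signal decrease at or below twice the highest tested concentration; inconclusive = runs disagree, flat 30 to 70% decrease, or poor fit; inactive = the rest.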

experiment: activation of miR-122 Renilla sensor silencing – cell-based, Huh7 psiCHECK-miR122, Renilla luciferase, cherry-picked, dose response (AID 651956); settings: Huh7 psiCHECK-miR122 Renilla luciferase reporter, 48 h; series mostly up to 35 µM; activity change, negative = signal decrease: at the top concentration;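 note: Renilla luciferase from a miR-122 sensor reporter so lower signal means miR-122 activation; 0% = median neutral control wells and -100% = median positive control wells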

SMILES	activity change, negative = signal decrease
C/C=C/c1ccc([C@H]2[C@@H](CO)N[C@@H]2CN(CC)C(=O)CN2CCOCC2)cc1	10.4% (inactive)
CCCCN1C=C(C(=O)OC)C(c2ccccc2C(F)(F)F)C(C(=O)OC)=C1	40.1% (inactive)
N#CCc1c(C#N)c(N)nc(N2CCN(S(=O)(=O)c3ccccc3)CC2)c1C#N	88.6% (inactive)
COc1ccc(C#Cc2ccc3c(c2)O[C@H](CN(C)C(=O)CN2CCOCC2)[C@@H](C)CN([C@@H](C)CO)S3(=O)=O)cc1	-14.5% (inactive)
CCCNC(=O)C[C@@H]1CC[C@@H]2[C@H](COc3ccc(NC(=O)Nc4ccccc4F)cc3C(=O)N2C)O1	-38.3% (inactive)
Cc1ccc(OCC(O)Cn2c(=N)n(Cc3ccccc3)c3ccccc32)cc1 (centres undefined)	19.9% (inactive)
CC(C)NC(=O)N1C[C@@H]2[C@H](c3ccccc31)[C@H](CO)N2Cc1ccccc1	-18.9% [at 30 µM] (inactive)
COC(=O)C[C@@H]1CC[C@@H]2[C@H](COc3ccc(NC(=O)c4ccc(F)c(F)c4)cc3C(=O)N2C)O1	-16% (inactive)
COCC(=O)N(C)C[C@@H]1[C@H](c2ccc(-c3ccccc3)cc2)[C@@H](CO)N1C(C)=O	-23.3% (inactive)
COc1cccc(CNC(=O)C[C@@H]2CC[C@@H]3[C@H](COc4ccc(NC(C)=O)cc4C(=O)N3C)O2)c1	14.2% (inactive)
CNC(=O)C[C@H]1CC[C@@H]2[C@H](COc3ccc(NC(=O)C(C)C)cc3C(=O)N2C)O1	158% (inactive)
CO[C@H]1CN(C)C(=O)c2cc(NC(=O)c3ccccc3F)ccc2OC[C@@H](C)N(C)C[C@@H]1C	-13.2% (inactive)
CN(Cc1ccccc1)C(=O)COC(=O)c1ccccc1Nc1ccccc1	52.7% (inactive)
CC(C)NC(=O)N(C)C[C@H]1Oc2cc(C#C[C@H](C)O)ccc2S(=O)(=O)N([C@@H](C)CO)C[C@H]1C	67.8% (inactive)
CN1C(=O)c2cc(NS(=O)(=O)c3cccc(F)c3)ccc2OC[C@@H]2O[C@@H](CC(=O)NCCN3CCCCC3)CC[C@H]21	57.9% (inactive)
C[C@@H]1CN([C@H](C)CO)S(=O)(=O)c2ccc(C3=CCCC3)cc2O[C@@H]1CN(C)C(=O)c1ccc(F)cc1	-60.6% (inactive)
CO[C@H]1CN(C)C(=O)c2ccc(NS(C)(=O)=O)cc2OC[C@H](C)N(C(=O)CN(C)C)C[C@H]1C	-7.02% (inactive)
CNC(=O)C[C@@H]1CC[C@@H]2[C@@H](COc3ccc(NC(=O)c4ccccc4F)cc3C(=O)N2C)O1	0.812% (inactive)
CSc1cccc(NS(=O)(=O)c2ccccc2)c1	535% (inactive)
COC(=O)c1nn(-c2ccccc2)c(Sc2ccc(Cl)cc2)c1/C=N/O	94.2% (inactive)

SMILES	activity change, negative = signal decrease
Cc1ccc(Nc2c(-c3ccccn3)nc3cc(C)ccn23)cc1	-26.2% (inactive)
Clc1ccc(CSc2nnc(-c3ccncc3)o2)c(Cl)c1	62.1% (inactive)
CCCNC(=O)C[C@@H]1CC[C@@H]2[C@@H](COc3ccc(NC(=O)Nc4ccccc4F)cc3C(=O)N2C)O1	-17% (inactive)
CN1C(=O)c2cc(NC(=O)c3cccc(F)c3)ccc2OC[C@@H]2O[C@@H](CC(=O)O)CC[C@H]21	28.9% [at 30 µM] (inactive)
CC(C)N(C[C@@H]1N[C@@H](CO)[C@@H]1c1ccccc1)S(=O)(=O)c1ccccc1	88.1% (inactive)
Cc1nnsc1Sc1cccc(C(F)(F)F)c1	39.2% (inactive)
C/C=C/c1ccc([C@H]2[C@H](CO)N(C(C)=O)[C@H]2CN(C)C(=O)c2ccccn2)cc1	-23.3% (inactive)
C/C=C/c1ccc([C@H]2[C@@H](CO)N[C@@H]2CN(CC(C)C)C(=O)c2ccccn2)cc1	179% (inactive)
COc1cccc(COc2cc3ccccc3nc2C)c1	-4.9% (inactive)
CCNC(=O)Nc1ccc2c(c1)C(=O)N(C)[C@H]1CC[C@H](CC(=O)NCCOC)O[C@@H]1CO2	-20.9% (inactive)
C/C=C/c1ccc([C@@H]2[C@@H](CNC(=O)c3ccncc3)N(C(=O)CC)[C@H]2CO)cc1	-20% (inactive)
c1ccc(-c2nnc3n2CCCC3)cc1	-17.3% (inactive)
CNC(=O)C[C@H]1CC[C@@H]2[C@H](COc3ccc(NC(=O)NC(C)C)cc3C(=O)N2C)O1	183% (inactive)
O=C(NC[C@H]1[C@H](c2ccccc2)[C@@H](CO)N1Cc1ccccn1)C1CC1	-15.8% [at 30 µM] (inactive)
CCN(CC)CCNc1nc(-c2ccccc2)nnc1C(F)(F)F	-20.6% (inactive)
COc1cccc(OCc2cc(/C=N/Nc3ccc(C(=O)O)cc3)ccc2OC)c1	107% (inactive)
CCOC(=O)C1CCN(C(c2cccnc2)c2c(NC(=O)c3ccco3)sc(C)c2C)CC1 (centres undefined)	-28.7% (inactive)
Cc1ccc(-c2ccc3c(c2)O[C@H](CN(C)C(=O)CC2CC2)[C@H](C)CN([C@@H](C)CO)S3(=O)=O)cc1	-108% (inactive)
COc1ccccc1NC(=O)Nc1ccc2c(c1)C(=O)N(C)[C@H]1CC[C@H](CC(=O)Nc3ccc4c(c3)COC4)O[C@@H]1CO2	78.8% (inactive)
